Test [1] in a line: qHTS assay to identify small molecule antagonists of the vitamin D receptor (VDR) signaling pathway - cell viability counter screen (AID 743225). Also: % is scaled to controls: 0 for no effect and ±100 for the full control effect; nearly all actives have a fitted effect of over 50% in size. In short, it runs like this: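 Read-out: CellTiter-Glo luminescence measured 30 min after reagent addition at room temperature. Cells were VDR-bla HEK 293T exposed 16 h at 37C, 5% CO2, to compound with 3 nM final calcitriol agonist.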
(In general: qHTS replaces the single test concentration by a dilution series.)

The nature of test [2]: qHTS assay to identify small molecule agonists of the NFkB signaling pathway - cell viability counter screen (AID 1159515; calls by dose curve; also: series mostly up to about 61 µM; % is scaled to controls: 0 for no effect and ±100 for the full control effect; nearly all actives have a fitted effect of over 55% in size). In short, it runs like this:
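Read by CellTiter-Glo luminescence (30 min, room temperature) in the wells also used for the beta-lactamase FRET read. ME-180 NFkB-bla cells at 2,000 per well were plated overnight, then exposed to compound for 5 hr at 37 C.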

Test [3] can be described thus: qHTS assay to identify small molecule agonists of the endoplasmic reticulum stress response signaling pathway (AID 1159516; active = well fitted activation curve with a large enough effect in the signal ratio in the repeat runs, not every such curve was filed as active; the % refers to the signal ratio; also: potency is read from the fitted curve at half-maximal effect; as to activation: % is scaled to controls: 0 for no effect and ±100 for the full control effect). The essentials: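 Ratiometric FRET readout (405 nm excitation; 460 and 530 nm emission) of a beta-lactamase gene driven by the ER stress response element, after 2 hr substrate loading. HeLa ESRE-bla cells were seeded overnight and treated with compounds for only 5 hr at 37 C.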

Test [4] in a line: qHTS assay to identify small molecule agonists of the endoplasmic reticulum stress response signaling pathway - cell viability counter screen (AID 1159517; calls by dose curve; also: series mostly up to about 61 µM; % is scaled to controls: 0 for no effect and ±100 for the full control effect; nearly all actives have a fitted effect of over 50% in size). The essentials: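 In parallel with the ESRE reporter read, cytotoxicity was scored by CellTiter-Glo luminescence (30 min, room temperature) on HeLa ESRE-bla cells dosed for 5 hr.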
The nature of test [5]: qHTS assay to identify small molecule antagonists of the retinoid-related orphan receptor gamma (ROR-gamma) signaling pathway - cell viability counter screen (AID 1159520). Also: % is scaled to controls: 0 for no effect and ±100 for the full control effect; nearly all actives have a fitted effect of over 50% in size. The essentials: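 Tet-on ROR gamma CHO cells were given compounds for 2 hr, then doxycycline hyclate at 1 uM final, and incubated 16 hr at 37 C. Viability was measured as ATP content by CellTiter-Glo luminescence.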

Test [6] concerns the target Nuclear receptor ROR-gamma (Homo sapiens) (UniProt P51449). Nature of the test: qHTS assay to identify small molecule antagonists of the retinoid-related orphan receptor gamma (ROR-gamma) signaling pathway (AID 1159521;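 also: CHO cells with doxycycline inducible ROR-gamma driving an RORE luciferase reporter; top concentration of the series differs between compounds; % is scaled to controls: 0 for no effect and ±100 for the full control effect; nearly all actives have a fitted effect of over 50% in size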). In short, it runs like this: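 CHO Tet-on RORγ, RORE-luc reporter. Cpd 2 h pre-incubation, then dox hyclate 1 uM final, 16 h, 37 C/5% CO2. ONE-Glo luminescence; decrease = antagonist.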

Test [7] in a line: qHTS assay to identify small molecule agonists of the AP-1 signaling pathway (AID 1159526; calls by dose curve; also: % is scaled to controls: 0 for no effect and ±100 for the full control effect).
Test [8] is described as follows: qHTS assay to identify small molecule agonists of the RXR signaling pathway - cell viability counter screen (AID 1159529). The essentials: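 HEK 293T RXRa-bla cells, 2% CS-FBS; 5 h settle; cpd 16 h 37 C, 5% CO2; CellTiter-Glo 30 min RT, luminescence. Tetraoctyl ammonium bromide as positive control.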
Test [9] is described as follows: qHTS assay to identify small molecule agonists of the AP-1 signaling pathway - cell viability counter screen (AID 1159525; calls by dose curve; also: nearly all actives have a fitted effect of over 55% in size). In short, it runs like this: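 Same-well cytotoxicity counter screen of the Tox21 10K library in ME-180 cells. The readout is ATP-dependent luminescence after 5 h compound treatment. Data are normalised to DMSO and tetra n-octyl ammonium bromide controls.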

Test [10] concerns the target Retinoic acid receptor RXR-alpha (Homo sapiens) (UniProt P19793). Nature of the test: qHTS assay to identify small molecule agonists of the RXR signaling pathway (AID 1159527; calls by dose curve; also: % is scaled to controls: 0 for no effect and ±100 for the full control effect; nearly all actives have a fitted effect of over 35% in size). The essentials:
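Read-out: beta-lactamase FRET ratio (405 nm excitation, 460 and 530 nm emission) after 2 hr substrate loading at room temperature. Cells were RXR-alpha-UAS-bla HEK 293T treated with compounds for 16 hr in 2% charcoal-stripped FBS medium.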

The structures appear in SMILES notation. Inconclusive results are not listed. Values without a mark were called inactive. Calls of active or inactive are those of the source. Unless noted, calls follow the shape of the dose curve; as a rule, active = well fitted curve in the direction sought with a large enough effect in the repeat runs; inconclusive = weak or mixed curves; inactive = no such curve, though single readings can be large; an effect the other way counts as inactive or inconclusive.

Retinoic acid receptor RXR-alpha (Homo sapiens), sequence (P19793 whole entry, looked up): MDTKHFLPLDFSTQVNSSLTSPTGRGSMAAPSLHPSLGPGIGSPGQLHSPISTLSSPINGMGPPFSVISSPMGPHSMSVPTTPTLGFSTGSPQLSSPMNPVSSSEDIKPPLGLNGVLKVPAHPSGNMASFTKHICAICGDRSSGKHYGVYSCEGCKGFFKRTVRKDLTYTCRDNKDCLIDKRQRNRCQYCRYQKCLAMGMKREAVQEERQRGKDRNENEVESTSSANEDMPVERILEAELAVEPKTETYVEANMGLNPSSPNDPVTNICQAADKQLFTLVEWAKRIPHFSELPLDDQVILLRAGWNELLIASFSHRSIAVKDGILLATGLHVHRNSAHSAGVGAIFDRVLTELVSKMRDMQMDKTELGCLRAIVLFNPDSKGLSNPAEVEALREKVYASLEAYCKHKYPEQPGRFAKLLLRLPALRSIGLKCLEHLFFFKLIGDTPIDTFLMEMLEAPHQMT

With `COC(=O)c1c(C)cc(O)c(C)c1O`, the result in test [1], in [2], in test [4], in test [5] and in test [6] was inactive. For the same molecule, the Potency entry in test [3], in test [7] and in [8] was “inactive” throughout.

With `CCN(CC)CC(=O)Oc1ccc(NC(C)=O)cc1`, the molecule was called inactive in test [1], in test [2], in [5], in [6] and in test [9]. The Potency entry in test [3], in test [7], in test [10] and in test [8] was “inactive” each time.

As to `C=CCCCCCCCCOC(C)=O`, the result in test [1], in [2], in test [5], in [6] and in test [9] was inactive. The Potency result in test [3], in test [7], in test [10] and in test [8] was “inactive” in each case.

`NC[C@H]1O[C@H](O[C@H]2[C@H](O)[C@@H](O[C@H]3O[C@H](CO)[C@@H](O)[C@H](N)[C@H]3O)[C@H](N)C[C@@H]2N)[C@H](N)[C@@H](O)[C@@H]1O`: the result in test [1] and in test [2] was inactive. In addition, the Potency entry in [3] is “inactive”. In addition, the activity, negative = cytotoxicity in test [5] was 0.5% [at 19 µM]. For the same molecule, the activity change, negative = inhibition in [6] was -19.4% [at 19 µM]. For the same molecule, the viability change, negative = cytotoxic in [9] was 1.49% [at 15.8 µM]. Besides, the activation is 0.424% [at 15.8 µM] in [7] and 4.18% [at 15.8 µM] in test [10].

For the molecule `C[C@@H]1CC[C@@]2(OC1)O[C@H]1C[C@H]3[C@@H]4CC[C@H]5C[C@@H](O)CC[C@]5(C)[C@H]4CC(=O)[C@]3(C)[C@H]1[C@@H]2C`, the viability change, negative = cytotoxic in test [1] is -3.49% [at 6.95 µM]. Besides, the activity, negative = cytotoxic in [2] was 6.74% [at 6.95 µM]. For the same molecule, the activation in test [3] is 3.05% [at 6.95 µM]; in test [7] it was -4.54% [at 6.97 µM]. Further, in [5], the activity, negative = cytotoxicity is 4% [at 8.39 µM]. Moreover, the activity change, negative = inhibition in [6] is 0.0168% [at 8.39 µM].

For the molecule `CCNC(=O)C(C)OC(=O)Nc1ccccc1` (centres undefined), the call in test [1], in test [2], in test [5], in test [6] and in test [9] was inactive. For the same molecule, the Potency result in test [3], in [7] and in test [8] was “inactive” throughout.

As for `CN(C)CCCN(C)C`, the results for the activation in test [3], in test [7] and in test [10] were 3.45% [at 6.95 µM], -5.98% [at 6.97 µM] and 4.65% [at 6.98 µM], respectively. For the same molecule, the activity change, negative = cytotoxicity in test [4] is 19.8% [at 6.95 µM]; in [8] it was -1.24% [at 6.97 µM]. Moreover, in [5], the activity, negative = cytotoxicity is 11.1% [at 8.39 µM]. The activity change, negative = inhibition in test [6] is -7.64% [at 8.39 µM]. For the same molecule, the viability change, negative = cytotoxic in test [9] was -0.503% [at 6.97 µM].

In the case of `COc1cc(C(=O)NC2CCCNC2)cc(OC)c1OC` (centres undefined), the molecule was called inactive in test [1], in test [2], in test [5], in test [6] and in [9]. Also, the Potency result in test [3], in [7], in test [10] and in test [8] was “inactive” each time.

For the molecule `O=C1c2ccccc2C(=O)N1CO`, the molecule was called inactive in test [1], in [2], in [5] and in test [6]. The Potency entry in test [3], in test [7], in test [10] and in [8] was “inactive” in each case.

As to `CC(CN1CC(=O)NC(=O)C1)N1CC(=O)NC(=O)C1` (centres undefined), the result in [1], in test [2], in [5] and in [6] was inactive. Also, the Potency entry in [3], in [7] and in test [8] was “inactive” throughout.

`CCCc1ccc(O)c(OC)c1`: the outcome in [2], in [5], in [6] and in test [9] was inactive. The Potency entry in test [3], in test [7] and in [8] was “inactive” throughout.

Consider `CC(CC(=O)Cl)CC(C)(C)C` (centres undefined), for which the call in test [1], in test [2], in test [5], in test [6] and in test [9] was inactive. Further, the Potency entry in test [3], in [7], in test [10] and in [8] was “inactive” each time.

On to `CCCCCCCC(=O)N(C)C`, for which the call in test [1], in test [2], in test [5], in test [6] and in [9] was inactive. Moreover, the Potency result in [3], in test [7] and in [10] was “inactive” in each case.

On to `c1cc2ccc3ccc4ccc5cccc6c(c1)c2c3c4c56`, for which the viability change, negative = cytotoxic in [1] is -0.521% [at 3.11 µM]; in [9], -12.5% [at 2.72 µM]. Also, the activity, negative = cytotoxic in test [2] was -1.06% [at 3.12 µM]. Besides, the Potency in test [3] was 1740 nM (active). For the same molecule, the activity, negative = cytotoxicity in [5] was 0.12% [at 3.27 µM]. Also, the activity change, negative = inhibition in test [6] is 7.63% [at 3.27 µM]. Besides, the activation in test [7] is -1.11% [at 2.72 µM]; in test [10], 5.24% [at 2.71 µM].

For `COC(=O)/C=C(\C)CCC=C(C)C`, the Potency entry in test [3], in test [7], in test [10] and in [8] was “inactive” in each case. Moreover, the outcome in test [4], in test [5], in [6] and in [9] was inactive.

Take `COCc1nnc(-c2ccc[n+]([O-])c2)n1-c1c(Cl)c(Cl)cc2[nH]c(=O)c(=O)[nH]c12`: the molecule was classed as inactive in test [1], in [2], in [5], in test [6] and in test [9]. In addition, the Potency entry in test [3], in [7], in [10] and in [8] was “inactive” each time.

These data come from PubChem BioAssay (Tox21).
